The source of these data is the antibiotic and cytotoxicity screens of Wong et al. (2023).

Out of some 39,000 compounds screened, about 1,500 (3.8%) were called active. The full list was thinned out, with actives kept by preference.

In this assay the test system is HSkMC (human skeletal muscle cells). The experiment in a line: cytotoxicity call (relative viability < 0.9). As to conditions: 10 µM.
In the case of `C[C@H]1CN([C@@H](C)CO)C(=O)c2cccc(NC(=O)C3CCOCC3)c2O[C@H]1CN(C)S(=O)(=O)c1cn(C)cn1`, the cytotoxicity call was “inactive”.
To `CC(C)NC(=O)Nc1ccc2c(c1)C(=O)N([C@H](C)CO)C[C@H](C)[C@H](CN(C)S(=O)(=O)c1cn(C)cn1)OCCCC[C@H](C)O2` belongs “inactive”.
The entry for `O=C(C[C@H]1C=C[C@H](NC(=O)Nc2ccc3c(c2)OCO3)[C@@H](CO)O1)NCCCN1CCOCC1` is “inactive”; for `COc1ccc(NC(=O)N(C)C[C@H]2OCCCC[C@H](C)Oc3ccc(NC(=O)Nc4ccc5c(c4)OCO5)cc3C(=O)N([C@@H](C)CO)C[C@@H]2C)cc1` it is “inactive”; for `O=C(C[C@@H]1CC[C@@H]2[C@H](COC[C@@H](O)CN2S(=O)(=O)c2ccccc2)O1)N[C@H]1CCN(Cc2ccccc2)C1` it is “inactive”.
The entry for `COc1ccc(S(=O)(=O)Nc2ccc3c(c2)C(=O)N([C@H](C)CO)C[C@H](C)[C@H](CN(C)S(C)(=O)=O)OCCCC[C@H](C)O3)cc1` is “inactive”; for `COCC#Cc1cnc2c(c1)C(=O)N([C@H](C)CO)C[C@H](C)[C@H](CN(C)C(=O)Nc1ccc(OC)cc1)O2` it is “inactive”.
Consider `C[C@@H]1CN([C@@H](C)CO)C(=O)Cc2cc(NC(=O)CCC(F)(F)F)ccc2O[C@H]1CN(C)Cc1ccc(-c2ccccc2)cc1`, for which the cytotoxicity call is “active”.
The entry for `Cc1ccc(S(=O)(=O)Nc2ccc3c(c2)CC(=O)N([C@H](C)CO)C[C@H](C)[C@H](CN(C)Cc2ccc(Cl)c(Cl)c2)O3)cc1` is “active”; for `COc1ccccc1CNC(=O)C[C@H]1C[C@H]2c3cc(NC(=O)NC4CCCC4)ccc3O[C@H]2[C@H](CO)O1` it is “inactive”; for `CN(C)CCCNC(=O)[C@@H]1[C@@H](CO)[C@@H]2Cn3c(ccc(-c4cccc(C(=O)N(C)C)c4)c3=O)[C@H]1N2` it is “inactive”.
In the case of `CC(C)NC(=O)N(C)C[C@@H]1Oc2ccc(NC(=O)Nc3ccc4c(c3)OCO4)cc2C(=O)N([C@@H](C)CO)C[C@H]1C`, the cytotoxicity call is “inactive”.
To `CCCn1c(=O)c(C#N)cn(C2CC2)c1=O` belongs “inactive”; to `NC1CCN(Cc2ccccc2)CC1`, “inactive”.
For the compound `COc1ccc2c3c([nH]c2c1)[C@@H](CO)N(C[C@]13CCN(CC1)CC1CCCCC1)C(=O)Nc1cccc(c1)F`, the cytotoxicity call is “active”.
As to `Cc1ccc(S(=O)(=O)N(C)C[C@@H]2Oc3ccc(NS(=O)(=O)c4cccs4)cc3CC(=O)N([C@@H](C)CO)C[C@@H]2C)cc1`, the cytotoxicity call was “inactive”.
To `COc1ccc(NC(=O)Nc2ccc3c(c2)[C@H]2C[C@H](CC(=O)N4CCN(C)CC4)O[C@@H](CO)[C@H]2O3)cc1` belongs “inactive”.
Regarding `C[C@H]1CN([C@@H](C)CO)C(=O)Cc2cc(NC(=O)Nc3cccc4ccccc34)ccc2O[C@H]1CN(C)CC1CCCCC1`, the cytotoxicity call is “active”.
The entry for `CO[C@@H]1CN(C)C(=O)c2cc(NC(=O)C3CC3)ccc2OC[C@H](C)N(C(=O)Cc2ccccn2)C[C@@H]1C` is “inactive”; for `COc1ccc(CN(C)C[C@@H]2Oc3ccc(NS(=O)(=O)c4cn(C)cn4)cc3CC(=O)N([C@H](C)CO)C[C@H]2C)cc1` it is “inactive”; for `Cn1c(=O)c2c(ncn2CC(=O)O)n(C)c1=O` it is “inactive”.
The entry for `COC(=O)[C@H](Cc1ccc(-n2cc(-c3cccc(/C=C/C(=O)NO)c3)nn2)cc1)N1CC2=C[C@H]([C@@H](O)Cc3ccccc3)n3c(=O)n(C)c(=O)n3[C@@H]2[C@@H](C2CC2)O1` is “inactive”; for `CC(C)CC#Cc1ccc2c(c1)O[C@@H](CN(C)C(=O)c1cnccn1)[C@@H](C)CN([C@@H](C)CO)S2(=O)=O` it is “inactive”.
The entry for `COc1cccc(C#Cc2ccc3c(c2)O[C@@H](CN(C)C(=O)c2ccccn2)[C@H](C)CN([C@@H](C)CO)S3(=O)=O)c1` is “inactive”; for `C[C@H]1CN([C@@H](C)CO)C(=O)c2cccc(NS(=O)(=O)c3cn(C)cn3)c2O[C@H]1CN(C)S(=O)(=O)c1cccs1` it is “inactive”.
Turning to `CC(C)NC(=O)N(C)C[C@@H]1OCCCC[C@H](C)Oc2ccc(NC(=O)Nc3ccc(C(F)(F)F)cc3)cc2C(=O)N([C@@H](C)CO)C[C@H]1C`, the cytotoxicity call was “inactive”.
Consider `C[C@@H]1CN([C@H](C)CO)C(=O)Cc2cc(NC(=O)Nc3ccc(F)cc3)ccc2O[C@H]1CN(C)Cc1ccc(C(F)(F)F)cc1`, for which the cytotoxicity call was “active”.
To `CCCN(C)C[C@H]1OCCCC[C@H](C)Oc2ccc(NC(=O)Nc3ccc(C(F)(F)F)cc3)cc2C(=O)N([C@@H](C)CO)C[C@H]1C` belongs “inactive”; to `C[C@@H]1CN([C@H](C)CO)C(=O)Cc2cc(NS(=O)(=O)c3ccc(F)cc3)ccc2O[C@@H]1CN(C)Cc1ccc(Oc2ccccc2)cc1`, “active”.
Turning to `COc1ccc(NC(=O)Nc2ccc3c(c2)C(=O)N([C@H](C)CO)C[C@H](C)[C@H](CN(C)Cc2ccc(Cl)c(Cl)c2)O3)cc1`, the cytotoxicity call is “inactive”.
The entry for `CC(C)NC(=O)N(C)C[C@H]1Oc2ccc(NC(=O)CCCN(C)C)cc2C(=O)N([C@H](C)CO)C[C@@H]1C` is “inactive”; for `CC1=C2C/C=C(\C)[C@H](O[C@H]3O[C@@H](CO)[C@@H](O)[C@@H](O)[C@@H]3O)C/C=C(\C)C[C@@H]2OC1=O` it is “inactive”; for `CC(C)NC(=O)N(C)C[C@@H]1Oc2ccc(NS(=O)(=O)c3cn(C)cn3)cc2CC(=O)N([C@H](C)CO)C[C@H]1C` it is “inactive”.
As for `CN1C(=O)c2cc(NC(=O)C3CCOCC3)ccc2OC[C@@H]2O[C@@H](CC(=O)NCc3ccccc3F)CC[C@H]21`, the cytotoxicity call is “inactive”.
`C[C@H](CO)N1C[C@H](C)[C@H](CN(C)Cc2ccc(-c3ccccc3)cc2)Oc2ccc(NC(=O)Nc3ccc(C(F)(F)F)cc3)cc2C1=O`: the cytotoxicity call was “active”.
To `Cc1cc(-c2cccs2)cc(C)n1` belongs “inactive”.
As for `CS(=O)(=O)CCNCc1ccc(-c2ccc3ncnc(Nc4ccc(OCc5cccc(F)c5)c(Cl)c4)c3c2)o1` [listing 1 of 2 here], the cytotoxicity call is “active”.
As to `C[C@@H]1CN([C@H](C)CO)C(=O)c2cc(/C=C/c3ccccc3)cnc2O[C@H]1CN(C)C(=O)c1cnccn1`, the cytotoxicity call was “inactive”.
Consider `COc1ccc(CN(C)C[C@H]2Oc3c(NC(=O)C4CCOCC4)cccc3C(=O)N([C@H](C)CO)C[C@@H]2C)cc1`, for which the cytotoxicity call is “inactive”.
Turning to `CS(=O)(=O)CCNCc1ccc(-c2ccc3ncnc(Nc4ccc(OCc5cccc(F)c5)c(Cl)c4)c3c2)o1` [listing 2 of 2 here], the cytotoxicity call was “active”.
